In the supplement of paper PMC10849652:
About 7,900 targets were measured; listed, in parts, are those with a hit and a random draw of the rest. About 0.6% of all pairs of compound and target were hits.

Legend:
Assay in all cases: log2 fold change, soluble protein after heating vs DMSO (PISA); higher = thermal stabilisation; K562 cells, 10 uM, 30 min; active = over 0.2 and 3.5 SD of the protein, either way, in both replicates (recomputed)
[1] = compound: CC[C@@H]1C(=O)N(C)c2cnc(Nc3ccc(C(=O)NC4CCN(C)CC4)cc3OC)nc2N1C1CCCC1
In short: (§1)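 Soluble protein was defined as the supernatant after 21,000xg for 90 min. It came from K562 cells at 2×10^6 cells/mL given 10 μM compound for 30 min, heated in aliquots for 3 min across 48°C-58°C, pooled, and extracted in PBS with 0.5% NP-40 at 4°C, and was quantified by TMTpro 16plex LC-MS/MS with equalised channel sums. Thermal stability against control samples, from duplicates, is reported as log2 fold change.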

volasertib = compound: CC[C@@H]1C(=O)N(C)c2cnc(Nc3ccc(C(=O)N[C@H]4CC[C@H](N5CCN(CC6CC6)CC5)CC4)cc3OC)nc2N1C(C)C [volasertib]
In short: as §1

[2] = compound: CC[C@H](C)N1C=C(C2=C(C=C(C=C21)C3=CN=C(C=C3)N4CCNCC4)C(=O)NCC5=C(C=C(NC5=O)C)C)C
In short: as §1

epoxomicin = compound: CC[C@H](C)[C@@H](C(=O)N[C@@H]([C@@H](C)O)C(=O)N[C@@H](CC(C)C)C(=O)[C@]1(CO1)C)NC(=O)[C@H]([C@@H](C)CC)N(C)C(=O)C [epoxomicin]
In short: as §1

[3] = compound: CCn1c(C(=O)N(C2CC2)C2CC2)cc2c3c(ncn3C)c(Nc3cc(C)n(C)n3)nc21
In short: as §1

[4] = compound: CCn1cc(-c2ccnc3[nH]c(-c4cccc(CN(C)C)c4)cc23)c(-c2ccc(NC(=O)N(C)C)cc2)n1
In short: as §1

[5] = compound: CN(C)CC(=O)Nc1ccc2[nH]c(=O)c3ccccc3c2c1
In short: as §1

rosiglitazone = compound: CN(CCOC1=CC=C(C=C1)C[C@H]2C(=O)NC(=O)S2)C3=CC=CC=N3 (racemic) [rosiglitazone]
In short: as §1

[6] = compound: CN1C2=C(C3=C1C(=O)N(N=C3)CC4=CC(=CC=C4)N)SC(=C2)S(=O)C
In short: as §1

[7] = compound: CN1CCC(CNc2ccc3ncc(-c4cccc(OC(F)(F)F)c4)n3n2)CC1
In short: as §1

Measured: log2 fold change

DHX16 (UniProt O60231)
inactive: [1] -0.032 | volasertib -0.158 | [2] 0.032 | epoxomicin 0.051 | [3] -0.05 | [4] -0.054 | [5] -0.025 | rosiglitazone 0.031 | [6] -0.033 | [7] -0.012

DBNL isoform 3 (UniProt Q9UJU6)
Chain of UniProt Q9UJU6 (Q9UJU6 whole entry, looked up): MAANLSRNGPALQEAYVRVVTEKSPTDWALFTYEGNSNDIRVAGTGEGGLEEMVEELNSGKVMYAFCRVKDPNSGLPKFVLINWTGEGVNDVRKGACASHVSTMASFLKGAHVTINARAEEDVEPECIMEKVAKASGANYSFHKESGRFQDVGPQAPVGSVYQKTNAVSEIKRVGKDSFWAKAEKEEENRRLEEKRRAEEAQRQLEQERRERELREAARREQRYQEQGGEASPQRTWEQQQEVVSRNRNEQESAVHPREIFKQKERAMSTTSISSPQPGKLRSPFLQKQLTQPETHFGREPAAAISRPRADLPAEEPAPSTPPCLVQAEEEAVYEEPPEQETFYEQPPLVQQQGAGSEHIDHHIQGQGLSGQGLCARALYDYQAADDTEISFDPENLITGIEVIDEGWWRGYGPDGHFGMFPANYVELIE
active: volasertib -0.367
inactive: [1] -0.143 | [2] 0.031 | epoxomicin 0.012 | [3] -0.046 | [4] 0.007 | [5] 0.011 | rosiglitazone 0.095 | [6] -0.075 | [7] -0.109

EXTL2 (UniProt Q9UBQ6)
inactive: [1] 0.057 | volasertib -0.052 | [2] 0.041 | epoxomicin -0.035 | [3] -0.04 | [4] -0.046 | [5] 0.06 | rosiglitazone -0.024 | [6] -0.001 | [7] -0.157

DPP8 (UniProt Q6V1X1)
inactive: [1] 0.143 | volasertib 0.007 | [2] -0.025 | epoxomicin -0.045 | [3] 0.019 | [4] 0.002 | [5] -0.057 | rosiglitazone 0.02 | [6] -0.047 | [7] -0.106

EGLN1 (UniProt Q9GZT9)
inactive: [1] 0.117 | volasertib -0.001 | [2] 0.048 | epoxomicin 0.078 | [3] -0.011 | [4] -0.004 | [5] 0.007 | rosiglitazone 0.035 | [6] -0.006 | [7] -0.052

DHX36 (UniProt Q9H2U1)
inactive: [1] 0.11 | volasertib 0.059 | [2] 0.002 | epoxomicin -0.032 | [3] -0.009 | [4] 0.032 | [5] -0.032 | rosiglitazone -0.015 | [6] 0.086 | [7] -0.027

ELOVL1 (UniProt Q9BW60)
inactive: [1] -0.217 | volasertib -0.127 | [2] -0.011 | epoxomicin 0.003 | [3] -0.044 | [4] 0.032 | [5] 0.116 | rosiglitazone 0.002 | [6] -0.068
active: [7] -0.691

DUS2 (UniProt Q9NX74)
inactive: [1] -0.052 | volasertib -0.242 | [2] 0.037 | epoxomicin 0.059 | [3] -0.059 | [4] -0.029 | [5] 0.055 | rosiglitazone 0.063 | [6] 0.115 | [7] -0.02

DMXL1 (UniProt Q9Y485)
active: [7] -0.276
inactive: [1] -0.119 | volasertib -0.241 | [2] 0.029 | epoxomicin 0.026 | [3] -0.044 | [4] 0.072 | [5] 0.012 | rosiglitazone -0.032 | [6] 0.01

DHPS (UniProt P49366)
Chain of UniProt P49366 (P49366 whole entry, looked up): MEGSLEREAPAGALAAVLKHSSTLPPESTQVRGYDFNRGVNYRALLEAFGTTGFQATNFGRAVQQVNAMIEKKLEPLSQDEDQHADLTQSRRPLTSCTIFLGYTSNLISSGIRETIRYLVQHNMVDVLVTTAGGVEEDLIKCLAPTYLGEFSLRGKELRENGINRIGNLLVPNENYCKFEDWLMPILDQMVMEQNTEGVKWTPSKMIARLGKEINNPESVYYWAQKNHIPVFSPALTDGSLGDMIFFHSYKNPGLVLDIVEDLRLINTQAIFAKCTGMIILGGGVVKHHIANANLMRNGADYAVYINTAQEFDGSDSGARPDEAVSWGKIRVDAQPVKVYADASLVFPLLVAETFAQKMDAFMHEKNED
inactive: [1] 0.045 | volasertib 0.028 | [2] 0.001 | epoxomicin 0.046 | [3] -0.002 | [4] 0.014 | [5] -0.012 | rosiglitazone -0.01 | [6] -0.017 | [7] -0.049

DCAF16 (UniProt Q9NXF7)
active: volasertib -0.532
inactive: [1] -0.164 | [2] 0.06 | epoxomicin 0.032 | [3] -0.026 | [4] -0.205 | [5] 0.073 | rosiglitazone 0.055 | [6] -0.052 | [7] 0.03

F5 (UniProt P12259)
inactive: [1] -0.06 | volasertib 0.105 | [2] -0.018 | epoxomicin -0.125 | [3] 0.163 | [4] -0.048 | [5] -0.09 | rosiglitazone -0.054 | [6] 0.141 | [7] -0.009

DNAJB1 (UniProt P25685)
Chain of UniProt P25685 (P25685 whole entry, looked up): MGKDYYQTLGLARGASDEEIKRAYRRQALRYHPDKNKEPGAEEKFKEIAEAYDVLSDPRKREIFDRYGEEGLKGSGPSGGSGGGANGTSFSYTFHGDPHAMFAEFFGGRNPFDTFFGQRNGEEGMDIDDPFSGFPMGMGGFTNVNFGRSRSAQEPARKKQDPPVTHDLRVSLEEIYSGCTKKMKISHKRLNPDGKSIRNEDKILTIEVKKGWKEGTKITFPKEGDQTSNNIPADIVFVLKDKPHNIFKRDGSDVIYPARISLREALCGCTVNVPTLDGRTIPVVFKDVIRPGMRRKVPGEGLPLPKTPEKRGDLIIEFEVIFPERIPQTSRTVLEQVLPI
active: volasertib -0.222
inactive: [1] 0.011 | [2] 0.064 | epoxomicin -0.041 | [3] -0.022 | [4] -0.026 | [5] -0.01 | rosiglitazone 0.02 | [6] -0.064 | [7] -0.042

DOHH (UniProt Q9BU89)
active: rosiglitazone 0.471
inactive: [1] -0.035 | volasertib -0.027 | [2] 0.031 | epoxomicin -0.197 | [3] 0.064 | [4] -0.1 | [5] 0.145 | [6] 0.025 | [7] 0.164

DNAJB12 (UniProt Q9NXW2)
Chain of UniProt Q9NXW2 (Q9NXW2 whole entry, looked up): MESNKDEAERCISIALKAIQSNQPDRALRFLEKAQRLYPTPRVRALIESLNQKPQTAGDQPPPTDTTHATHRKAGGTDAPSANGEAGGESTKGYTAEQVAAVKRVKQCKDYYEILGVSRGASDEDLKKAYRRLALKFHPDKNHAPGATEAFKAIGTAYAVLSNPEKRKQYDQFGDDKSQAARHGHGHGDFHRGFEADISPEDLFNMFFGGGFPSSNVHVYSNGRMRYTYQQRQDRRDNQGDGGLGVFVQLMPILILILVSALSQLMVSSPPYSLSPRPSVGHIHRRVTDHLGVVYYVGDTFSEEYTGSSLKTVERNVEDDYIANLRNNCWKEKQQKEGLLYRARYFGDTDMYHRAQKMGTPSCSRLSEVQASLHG
inactive: [1] -0.045 | volasertib -0.123 | [2] -0.033 | epoxomicin -0.003 | [3] -0.096 | [4] 0.024 | [5] 0.022 | rosiglitazone 0.023 | [6] 0.068 | [7] -0.081

DIP2A (UniProt Q14689)
inactive: [1] -0.065 | volasertib 0.026 | [2] -0.037 | epoxomicin -0.017 | [3] 0.037 | [4] -0.063 | [5] -0.041 | rosiglitazone -0.034 | [6] -0.045 | [7] 0.057

DFFB (UniProt O76075)
Chain of UniProt O76075 (O76075 whole entry, looked up): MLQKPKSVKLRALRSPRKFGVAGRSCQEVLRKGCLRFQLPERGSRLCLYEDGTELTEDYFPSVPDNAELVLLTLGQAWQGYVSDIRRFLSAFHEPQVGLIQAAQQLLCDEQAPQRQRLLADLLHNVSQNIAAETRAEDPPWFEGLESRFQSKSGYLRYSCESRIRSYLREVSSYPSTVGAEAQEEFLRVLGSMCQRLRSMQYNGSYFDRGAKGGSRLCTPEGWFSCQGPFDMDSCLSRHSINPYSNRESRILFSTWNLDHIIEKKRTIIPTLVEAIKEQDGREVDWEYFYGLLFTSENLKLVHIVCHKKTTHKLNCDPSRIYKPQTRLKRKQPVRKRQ
inactive: [1] 0.049 | volasertib 0.036 | [2] 0.104 | epoxomicin 0.039 | [3] -0.057 | [4] 0.028 | [5] -0.036 | rosiglitazone 0 | [6] -0.074 | [7] -0.01

DHCR7 (UniProt Q9UBM7)
Chain of UniProt Q9UBM7 (Q9UBM7 whole entry, looked up): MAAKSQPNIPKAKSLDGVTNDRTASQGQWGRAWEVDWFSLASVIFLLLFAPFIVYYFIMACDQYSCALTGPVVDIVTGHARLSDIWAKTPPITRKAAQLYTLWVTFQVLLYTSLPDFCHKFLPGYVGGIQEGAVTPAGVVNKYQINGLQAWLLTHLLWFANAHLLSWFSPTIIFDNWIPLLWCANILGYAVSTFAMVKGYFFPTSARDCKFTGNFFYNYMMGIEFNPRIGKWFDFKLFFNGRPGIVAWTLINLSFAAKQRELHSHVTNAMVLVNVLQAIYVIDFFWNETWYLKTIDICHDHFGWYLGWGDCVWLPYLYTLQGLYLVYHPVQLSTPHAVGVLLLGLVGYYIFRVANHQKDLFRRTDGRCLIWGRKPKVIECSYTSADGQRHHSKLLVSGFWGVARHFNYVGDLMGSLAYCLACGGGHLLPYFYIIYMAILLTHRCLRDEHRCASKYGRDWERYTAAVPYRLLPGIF
active: volasertib 1.68 | [4] 0.522
inactive: [1] 0.409 | [2] 0.054 | epoxomicin 0.154 | [3] -0.044 | [5] 0.085 | rosiglitazone 0.032 | [6] -0.055 | [7] 0.203

EVC2 (UniProt Q86UK5)
Chain of UniProt Q86UK5 (Q86UK5 whole entry, looked up): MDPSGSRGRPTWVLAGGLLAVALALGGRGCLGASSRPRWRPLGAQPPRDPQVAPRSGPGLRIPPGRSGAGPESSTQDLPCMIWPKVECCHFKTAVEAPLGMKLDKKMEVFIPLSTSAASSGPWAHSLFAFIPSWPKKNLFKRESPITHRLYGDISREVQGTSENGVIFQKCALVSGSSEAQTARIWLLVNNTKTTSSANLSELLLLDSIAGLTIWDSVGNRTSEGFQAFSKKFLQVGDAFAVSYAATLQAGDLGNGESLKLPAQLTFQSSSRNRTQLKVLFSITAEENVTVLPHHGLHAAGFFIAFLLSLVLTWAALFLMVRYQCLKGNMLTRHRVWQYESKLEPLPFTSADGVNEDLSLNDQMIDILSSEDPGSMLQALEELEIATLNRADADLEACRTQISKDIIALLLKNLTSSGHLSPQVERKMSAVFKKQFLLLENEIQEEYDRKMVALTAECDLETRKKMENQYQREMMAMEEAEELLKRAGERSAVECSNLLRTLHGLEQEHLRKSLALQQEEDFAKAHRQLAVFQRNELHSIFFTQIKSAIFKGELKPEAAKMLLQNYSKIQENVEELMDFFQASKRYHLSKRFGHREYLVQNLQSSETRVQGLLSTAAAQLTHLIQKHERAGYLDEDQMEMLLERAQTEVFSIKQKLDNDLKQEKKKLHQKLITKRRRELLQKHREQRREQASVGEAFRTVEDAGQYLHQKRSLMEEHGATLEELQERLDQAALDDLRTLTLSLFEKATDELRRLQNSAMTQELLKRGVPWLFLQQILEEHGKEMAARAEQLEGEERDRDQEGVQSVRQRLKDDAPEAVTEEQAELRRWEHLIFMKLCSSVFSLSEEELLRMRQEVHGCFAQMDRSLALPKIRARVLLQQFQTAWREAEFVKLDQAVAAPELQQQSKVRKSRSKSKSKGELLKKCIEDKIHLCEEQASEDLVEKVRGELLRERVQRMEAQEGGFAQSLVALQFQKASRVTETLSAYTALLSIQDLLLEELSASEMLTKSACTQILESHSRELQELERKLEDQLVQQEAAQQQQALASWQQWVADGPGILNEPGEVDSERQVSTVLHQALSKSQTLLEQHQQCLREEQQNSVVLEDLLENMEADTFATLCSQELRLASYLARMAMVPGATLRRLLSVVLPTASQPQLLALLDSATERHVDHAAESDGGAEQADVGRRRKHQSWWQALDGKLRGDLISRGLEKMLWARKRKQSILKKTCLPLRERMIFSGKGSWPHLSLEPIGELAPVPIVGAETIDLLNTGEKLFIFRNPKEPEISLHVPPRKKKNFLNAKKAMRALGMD
inactive: [1] -0.133 | volasertib -0.003 | [2] 0.078 | epoxomicin 0.097 | [3] -0.038 | [4] -0.037 | [5] -0.087 | rosiglitazone 0.128 | [6] 0.034 | [7] -0.293

ELOC (UniProt Q15369)
inactive: [1] -0.009 | volasertib -0.016 | [2] 0.042 | epoxomicin 0.028 | [3] 0.006 | [4] -0.087 | [5] 0.108 | rosiglitazone 0.011 | [6] -0.033 | [7] -0.014

DYNC1LI2 (UniProt O43237)
inactive: [1] 0.324 | volasertib -0.021 | [2] -0.181 | epoxomicin -0.072 | [3] -0.085 | [4] -0.041 | [5] 0.024 | rosiglitazone 0.052 | [6] -0.007 | [7] 0.101

EPHX2 (UniProt P34913)
Chain of UniProt P34913 (P34913 whole entry, looked up): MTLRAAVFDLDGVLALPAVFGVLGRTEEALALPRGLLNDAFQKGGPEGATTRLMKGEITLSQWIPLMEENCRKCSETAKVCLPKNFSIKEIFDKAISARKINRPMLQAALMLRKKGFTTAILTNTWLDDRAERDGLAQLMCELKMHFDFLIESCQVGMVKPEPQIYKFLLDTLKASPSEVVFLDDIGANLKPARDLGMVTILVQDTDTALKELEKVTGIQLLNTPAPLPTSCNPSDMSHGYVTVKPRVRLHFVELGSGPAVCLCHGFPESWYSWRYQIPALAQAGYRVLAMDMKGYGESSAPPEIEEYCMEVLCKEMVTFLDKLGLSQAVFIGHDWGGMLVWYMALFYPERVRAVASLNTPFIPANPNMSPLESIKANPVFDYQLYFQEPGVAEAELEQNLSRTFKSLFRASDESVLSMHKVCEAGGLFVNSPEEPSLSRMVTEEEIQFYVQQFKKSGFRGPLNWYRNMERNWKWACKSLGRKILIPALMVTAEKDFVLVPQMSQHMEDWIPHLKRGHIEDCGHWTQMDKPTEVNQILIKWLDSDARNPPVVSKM
inactive: [1] 0.098 | volasertib 0.117 | [2] -0.019 | epoxomicin -0.012 | [3] -0.002 | [4] -0.032 | [5] -0.015 | rosiglitazone 0.033 | [6] 0.066 | [7] 0.091

CYP51A1 (UniProt Q16850)
inactive: [1] 0.019 | volasertib 0.132 | [2] 0.052 | epoxomicin -0.061 | [3] 0.058 | [4] 0.015 | [5] 0.015 | rosiglitazone -0.056 | [6] 0.072
active: [7] -0.331

FAM207A (UniProt Q9NSI2)
Chain of UniProt Q9NSI2 (Q9NSI2 whole entry, looked up): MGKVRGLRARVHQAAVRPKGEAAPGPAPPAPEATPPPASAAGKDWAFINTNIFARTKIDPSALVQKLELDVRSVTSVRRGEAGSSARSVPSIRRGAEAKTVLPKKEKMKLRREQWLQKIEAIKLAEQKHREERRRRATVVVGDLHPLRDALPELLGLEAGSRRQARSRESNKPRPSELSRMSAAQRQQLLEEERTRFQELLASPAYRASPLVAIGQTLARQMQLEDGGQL
active: [7] 0.418
inactive: [1] -0.085 | volasertib -0.165 | [2] 0.044 | epoxomicin -0.024 | [3] 0.025 | [4] 0.023 | [5] 0.05 | rosiglitazone 0.146 | [6] 0.168

EBNA1BP2 (UniProt Q99848)
inactive: [1] 0.167 | volasertib 0.351 | [2] 0.021 | epoxomicin -0.343 | [3] -0.059 | [4] 0.132 | [5] -0.106 | rosiglitazone -0.25 | [6] 0.379 | [7] 0.197

FAM114A2 (UniProt Q9NRY5)
Chain of UniProt Q9NRY5 (Q9NRY5 whole entry, looked up): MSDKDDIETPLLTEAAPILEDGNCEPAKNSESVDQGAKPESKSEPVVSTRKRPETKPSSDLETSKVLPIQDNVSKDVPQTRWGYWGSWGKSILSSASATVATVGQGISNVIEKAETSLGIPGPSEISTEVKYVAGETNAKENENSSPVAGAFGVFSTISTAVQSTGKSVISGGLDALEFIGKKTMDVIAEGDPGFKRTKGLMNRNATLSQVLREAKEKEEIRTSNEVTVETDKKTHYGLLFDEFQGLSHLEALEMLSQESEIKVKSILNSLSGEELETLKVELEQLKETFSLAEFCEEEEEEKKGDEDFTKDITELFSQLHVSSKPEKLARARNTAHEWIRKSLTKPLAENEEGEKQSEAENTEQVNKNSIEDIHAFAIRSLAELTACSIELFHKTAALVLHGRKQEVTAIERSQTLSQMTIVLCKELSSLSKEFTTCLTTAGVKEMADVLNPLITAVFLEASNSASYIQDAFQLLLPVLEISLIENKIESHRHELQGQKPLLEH
active: [7] -0.29
inactive: [1] -0.094 | volasertib -0.136 | [2] 0.046 | epoxomicin 0.052 | [3] -0.001 | [4] -0.059 | [5] 0.02 | rosiglitazone 0.049 | [6] -0.013

EXOC2 (UniProt Q96KP1)
active: [7] -0.386
inactive: [1] -0.13 | volasertib -0.463 | [2] -0.041 | epoxomicin 0 | [3] -0.089 | [4] 0.044 | [5] 0.058 | rosiglitazone 0.01 | [6] 0.123

DCAF10 (UniProt Q5QP82)
inactive: [1] -0.003 | volasertib 0.029 | [2] -0.038 | epoxomicin -0.102 | [3] -0.049 | [4] -0.018 | [5] -0.043 | rosiglitazone -0.015 | [6] -0.026 | [7] 0.022

EOGT (UniProt Q5NDL2)
inactive: [1] -0.004 | volasertib 0.013 | [2] -0.037 | epoxomicin 0.05 | [3] -0.007 | [4] 0.001 | [5] 0 | rosiglitazone 0.022 | [6] 0.021 | [7] 0.062

DLD (UniProt P09622)
inactive: [1] 0.043 | volasertib 0.143 | [2] -0.028 | epoxomicin -0.015 | [3] 0.049 | [4] -0.007 | [5] -0.012 | rosiglitazone -0.008 | [6] -0.035 | [7] -0.118
